TLR4 MyD88 comp: blocks binding of human TLR4 to MyD88. O00206+Q99836. HeLa CL3-4 TLR4/MyD88 BLA complementation, FRET ratio. inhibition, % at 8.4 µM. hit rate 0.18% among 200,000; in the data active = inhibition above about 25%;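 note: 0% = vehicle and 100% = reference inhibitor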
ABHD5 PLIN5 PPI: ABHD5-PLIN5 protein interaction inhibition; Q00G26+Q8WTS1; Split G. princeps luciferase complementation, luminescence, 4 h; inhibition, % at 4 µM; hit rate 0.78% among 360,000; AID 602281;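 active = inhibition above the mean inhibition across every tested compound plus 3 SD, cut at about 22% in these data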;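 note: 0% = DMSO only wells and the 100% control is not disclosed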
NOD2-RIPK2 inh: blocks binding of human NOD2 to RIPK2 | CHO BLA complementation NOD2-RIPK2, CCF4 ratio | inhibition, % at 4.98 µM | hit rate 0.38% among 360,000 | AID 624267; in the data active = inhibition above about 21%;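 note: 0% = vehicle only and 100% = reference blocker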
Target sequence (O43353 whole entry, looked up): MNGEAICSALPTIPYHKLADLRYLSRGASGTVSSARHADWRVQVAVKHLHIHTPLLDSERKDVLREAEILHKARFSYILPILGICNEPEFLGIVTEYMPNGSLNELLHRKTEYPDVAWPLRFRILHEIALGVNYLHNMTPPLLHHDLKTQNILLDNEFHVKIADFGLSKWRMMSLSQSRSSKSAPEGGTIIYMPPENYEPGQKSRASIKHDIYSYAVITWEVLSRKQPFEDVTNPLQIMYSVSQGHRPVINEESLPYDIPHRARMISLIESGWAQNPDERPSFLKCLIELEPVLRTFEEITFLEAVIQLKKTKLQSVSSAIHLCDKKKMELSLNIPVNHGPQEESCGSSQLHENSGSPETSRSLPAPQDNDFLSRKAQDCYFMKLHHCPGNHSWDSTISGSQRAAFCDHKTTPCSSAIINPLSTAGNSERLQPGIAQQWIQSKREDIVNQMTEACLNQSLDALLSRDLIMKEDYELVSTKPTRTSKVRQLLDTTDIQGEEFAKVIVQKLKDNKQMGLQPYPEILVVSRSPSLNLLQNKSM
TLR9-MyD88 block: blocks human TLR9 binding to MyD88; CHO BLA complementation TLR9-MyD88, CCF4 FRET ratio; AID 504734; Q9NR96+Q99836; hit rate 0.21% among 340,000; inhibition, % at 4.98 µM;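 active = inhibition above the mean over all tested compounds plus 3 SD, cut at about 21% in these data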;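 note: 0% = DMSO only wells and 100% = clavulanate BLA inhibitor control wells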
ABHD5-PLIN5 conf: ABHD5-PLIN5 interaction inhibition, confirmed; shares compounds with ABHD5 PLIN5 PPI; biochemical ABHD5-PLIN5 interaction, luminescence; inhibition, % at 4 µM; hit rate 67% among 2,200; AID 651612; in the data active = inhibition above about 23%;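 note: 0% = DMSO vehicle wells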
HNF4 split-luc: active in HNF4 split-luciferase counter-screen for ABHD5-PLIN5 inhibitors | AID 651674 | HNF4 dimerization, luminescence, biochemical | hit rate 77% among 2,200 | inhibition, % at 4 µM | shares compounds with ABHD5 PLIN5 PPI;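 active = mean inhibition across replicate wells exceeding the computed hit threshold, cut at about 13% in these data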;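 note: light from luciferase halves that rejoin when HNF4 fusion proteins dimerize; 0% = DMSO only wells and the 100% control is not given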
Numbers without * were called inactive; · = not tested or not shown. A selection: hits, their analogues and other compounds. The true share with any hit is near 1.2%.

SMILES	TLR4 MyD88 comp	ABHD5 PLIN5 PPI	NOD2-RIPK2 inh	TLR9-MyD88 block	ABHD5-PLIN5 conf	HNF4 split-luc
CN1C/C(=C/c2cccnc2)C(=O)/C(=C/c2cccnc2)C1	-1	66*	-4	6	100*	92*
C#CCOCCOCCOCCNc1nc(N2CCOCC2)nc(N2CCN(C(=O)CCCCCCCCCCNC(=O)[C@@H]([C@H](C)O)n3cc(C)nn3)CC2)n1	·	-5	-6	-2	·	·
C=C(CCC(=O)c1ccccc1)C(=O)c1ccccc1	17	32*	6	2	68*	67*
COC(=O)c1ccc2nc(-c3ccco3)c(Cc3ccccc3)n2c1	·	67*	4	·	57*	83*
CCOC(=O)Cn1ncc2c3ccccc3n(CC(=O)OCC)c2c1=O	·	4	-17	6	·	·
N#CC(C#N)=Cc1ccc(-c2ccc(S(=O)(=O)N=C(N)N)cc2)o1	8	28*	-5	-3	41*	35*
Cc1ccc(NC(=O)c2cnccn2)c(Br)c1	·	100*	5	-4	2	1
CCN1CCN(c2ccc(S(=O)(=O)N3CCCCC3)cc2NC(=O)/C=C/c2ccc([N+](=O)[O-])cc2)CC1	·	7	0	-2	·	·
Cc1cccc(C)c1NC(=O)C(c1ccncc1)n1c(=O)c(-c2ccccc2)nc2ccccc21 (stereo not drawn)	·	-5	-2	·	·	·
CC(C)[C@H](NS(=O)(=O)c1ccccc1)C(=O)OCC(=O)N1N=C(c2ccc(Cl)cc2)CC1c1ccco1 (stereo partly drawn)	-10	24*	5	1	48*	56*
C[C@H](CO)N1C[C@H](C)[C@@H](CN(C)Cc2cccnc2)Oc2ncc(-c3cccc(C#N)c3)cc2C1=O	·	10	-3	10	·	·
CCCCn1c(N)c(N(CC(C)C)C(=O)c2ccc(-c3ccc([N+](=O)[O-])cc3)o2)c(=O)[nH]c1=O	·	-2	-5	14	·	·
CC(=O)O[C@@H]1C[C@H]2C(C)(C)C(=O)C=C[C@]2(C)[C@H]2CC[C@@]3(C)[C@H](c4ccoc4)OC(=O)[C@H]4O[C@]43[C@@]21C	-9	27*	0	10	43*	30*
O=c1c(-c2ccccc2)nc2ccccc2n1C(c1ccccn1)c1nc2ccccc2[nH]1 (stereo not drawn)	·	13	-2	·	·	·
Cc1oc(=O)c(NC(=O)c2ccccc2)cc1C(N)=O	-18	3	-6	·	·	·
Cn1c2ccccc2c(=O)c2c(=O)n(Cc3ccco3)c(-c3ccc(F)cc3)nc21	·	10	-4	8	·	·
CCOC(=O)N1C/C(=C\c2ccccc2)C(=O)/C(=C/c2ccccc2)C1	·	69*	8	2	103*	108*
COc1ccc(NC(=O)c2nc(S(=O)(=O)Cc3cccc(C)c3)ncc2Cl)c(OC)c1	·	15	9	4	·	·
CC(C)(C)C1COc2ccccc2N1C(=O)c1ccccc1Cl (stereo not drawn)	·	-4	2	-10	·	·
CC(=O)c1ccc(OCCCC(=O)NC2CCCc3ccccc32)cc1 (stereo not drawn)	-13	-1	-3	5	·	·
CC1CCN(CCc2nc3cc(NC(=O)COc4ccc(Cl)cc4)ccc3n2C)CC1	·	23*	5	8	8	4
CS(=O)(=O)c1[nH]nc(-c2cccc(Cl)c2)c1C#N	·	8	-14	·	·	·
COc1ccc(NCc2nc3ccccc3n2CCOc2ccc(C)cc2)cc1	2	25*	0	2	6	10
O=[N+]([O-])c1cc(S(=O)(=O)C(F)(F)F)ccc1Sc1nc2ccccc2[nH]1	9	54*	19	4	59*	79*
CCCCCCC=C1CCC(CN2CCCC2)C1=O (stereo not drawn)	·	25*	-36	·	84*	28*
SMILES	TLR4 MyD88 comp	ABHD5 PLIN5 PPI	NOD2-RIPK2 inh	TLR9-MyD88 block	ABHD5-PLIN5 conf	HNF4 split-luc
Nc1ccc(/C=C/C(=O)c2ccco2)cc1	11	11	16	5	·	·
CN(C)CCNC(=O)/C(=C/c1ccc(-c2ccc(Cl)cc2)o1)NC(=O)c1ccccc1	-16	25*	-12	3	13	4
O=C1C(=Cc2ccccn2)CCc2ccccc21	·	25*	0	-9	60*	46*
C[C@@H]1CN([C@@H](C)CO)C(=O)CCCn2nncc2CO[C@@H]1CN(C)C(=O)c1ccc(N2CCN(C)CC2)cc1	·	2	-6	-10	·	·
CC(Oc1cccnc1[N+](=O)[O-])C(=O)Nc1cccc(Cl)c1 (stereo not drawn)	·	2	1	-6	·	·
CCCc1nnc(NC(=O)c2nc(S(=O)(=O)Cc3cccc(C)c3)ncc2Cl)s1	·	28*	20	1	74*	42*
COc1cc(CNCCc2c[nH]c3ccccc23)ccc1OCc1ccc(F)cc1	5	33*	3	-4	14	-1
O=S(=O)(c1ccccc1)N1CCN(S(=O)(=O)c2ccccc2)C1	4	-3	-6	-3	·	·
Cc1cccc(C)c1NC(=O)C(CCc1ccccc1)n1c(=O)c(-c2ccccc2)nc2ccccc21 (stereo not drawn)	·	26*	11	·	31*	13*
COc1cc(CN2CCCC(C(=O)c3ccc4c5c(cccc35)CC4)C2)cc(OC)c1O (stereo not drawn)	10	29*	-2	1	15	40*
O=C(CSc1ncn[nH]1)c1cccc([N+](=O)[O-])c1	-5	35*	10	-19	-4	26*
O=C(C1CCCO1)N1CCN(Cc2c(O)ccc3ccccc23)CC1 (stereo not drawn)	7	41*	-3	2	72*	102*
CCN(c1ccccc1C(=O)O)S(=O)(=O)c1ccc2[nH]c(=O)[nH]c2c1	·	-1	-8	-1	·	·
CCCCCNC(=O)C(c1ccncc1)n1c(=O)c(-c2ccco2)nc2ccccc21 (stereo not drawn)	·	58*	-11	·	35*	15*
CCOC(=O)CCc1nc2ccccc2[nH]1	1	0	-6	-5	·	·
CCCCC[C@@H](C)N1C[C@@H](COCc2ccccc2)Oc2cc(N3CC[C@@H](N(C)C)C3)ccc2S1(=O)=O	·	28*	-4	·	2	-5
O=C1CCCN1CCC1CCN(C2CC(=O)N(Cc3ccc(N4CCCC4=O)cc3)C2=O)CC1 (stereo not drawn)	16	17	-5	1	·	·
O=C(CSc1ccccn1)Nc1ccc(NC(=O)CSc2ccccn2)cc1	-3	-2	1	3	·	·
CC(CNC(=O)C(=O)NC(C)CCc1ccccc1)Cc1ccccc1 (stereo not drawn)	3	-4	-3	3	·	·
